Source: PubChem BioAssay (Tox21)
Records with an inconclusive call do not appear. Where a call stands in place of a potency, no number is given. Some compounds were tested as several samples or in several runs, with calls that do not always agree. Calls of active or inactive are those of the source. Unless noted, the call rests on the fitted dose curve.

Tests used:
[1] = Nuclear factor erythroid 2-related factor 2/antioxidant responsive element (Nrf2/ARE) small molecule agonists: qHTS cell viability counter screen in human keratinocytes (AID 1919968; active means well fitted cell-killing curve with a large enough effect in the repeat runs; further: nearly all actives have a fitted effect of over 55% in size; further: potency means the concentration at half of the fitted maximal effect)
Outline: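 HaCaT ARE reporter line, 1,500 cells/well; 5 h settle, 37 C/5% CO2; cpd in DMSO pinned; 23 h exposure; CellTiter-Fluor, 1 h; fluorescence.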

[2] = Nuclear factor erythroid 2-related factor 2/antioxidant responsive element (Nrf2/ARE) small molecule agonists: luciferase reporter gene qHTS assay in human keratinocytes (AID 1919969); further: nearly all actives have a fitted effect of over 35% in size; further: potency means the concentration at half of the fitted maximal effect
[3] = target: Gonadotropin-releasing hormone receptor (Homo sapiens) (UniProt P30968); assay: Human gonadotropin-releasing hormone receptor (GnRHR) small molecule agonists, calcium flux assay in GnRHR-HEK293 cells (AID 1920063); further: nearly all actives have a fitted effect of over 35% in size
Chain of Gonadotropin-releasing hormone receptor (Homo sapiens) (P30968 whole entry, looked up): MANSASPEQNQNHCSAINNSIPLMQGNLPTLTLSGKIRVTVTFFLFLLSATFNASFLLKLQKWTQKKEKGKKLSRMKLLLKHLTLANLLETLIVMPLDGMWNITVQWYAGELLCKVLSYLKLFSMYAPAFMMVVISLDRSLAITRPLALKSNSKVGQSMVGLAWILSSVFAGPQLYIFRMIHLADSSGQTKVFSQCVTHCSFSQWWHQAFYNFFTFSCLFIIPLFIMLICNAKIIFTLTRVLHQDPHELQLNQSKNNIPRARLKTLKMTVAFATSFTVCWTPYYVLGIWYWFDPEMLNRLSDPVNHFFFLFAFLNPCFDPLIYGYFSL
Outline: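 GnRHR-HEK293, 1500 cells/well, 18 h 37 C/5% CO2; Ca dye 1 h 37 C; cpd pinned (DMSO), agonist mode; kinetic FL 480/540, 3 min, 1 s reads; 15 conc, n=3.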

[4] = G protein-coupled receptor (GPCR) small molecule agonists, calcium flux assay: HEK293 wild type cell line counter screen (AID 1920065)
Outline: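 Kinetic fluorescence at Ex/Em 480/540, recorded every second over 3 min, served as the read-out after compound addition. Each compound was tested at 15 concentrations in triplicate on cells pre-loaded with calcium dye for 1 h.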

[5] = p53 small molecule agonists, cell-based qHTS assay with human liver microsomes (AID 1963577)
Outline: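 Fluorescence of the beta-lactamase reporter in p53RE-bla cells, detected with LiveBLAzer substrate (2 h, room temperature, dark), served as the read-out after 16 h compound exposure at 37 C with human liver microsomes and NADPH, each 0.5 mg/mL final.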

[6] = p53 small molecule agonists, cell-based qHTS assay with rat liver microsomes (AID 1963578)
Outline: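 Cells carrying a p53 response element–beta-lactamase reporter were plated and rested 5 h, then dosed with compound in DMSO plus rat liver microsomes and NADPH, each at 0.5 mg/mL final. After 16 h at 37 C, LiveBLAzer substrate was added for 2 h.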

[7] = p53 small molecule agonists, cell-based qHTS assay with human liver microsomes: qHTS cell viability counter screen (AID 1963579); further: nearly all actives have a fitted effect of over 45% in size
Outline: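 Cytotoxicity counter screen: p53RE-bla, 4,000 cells/well; 5 h settle, 37 C/5% CO2; cpd + HLM 0.5 mg/mL + NADPH 0.5 mg/mL (final); 16 h, 37 C; CellTiter-Glo, 30 min RT, luminescence.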

[8] = p53 small molecule agonists, cell-based qHTS assay with rat liver microsomes: qHTS cell viability counter screen (AID 1963580); further: nearly all actives have a fitted effect of over 45% in size
Outline: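 Intracellular ATP, by CellTiter-Glo luminescence, defines viability. HCT-116 p53RE-bla cells, 4,000 per well, were compound-treated in the presence of rat liver microsomes and NADPH for 16 h at 37 C.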

[9] = p53 small molecule agonists, cell-based qHTS assay: qHTS cell viability counter screen (AID 1963581); further: nearly all actives have a fitted effect of over 45% in size
Outline: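 HCT-116 p53RE-bla cells, 4,000/well, plated 5 h before compound pin transfer; 16 h at 37 C; bla substrate 2 h RT; then CellTiter-Glo, 30 min RT, luminescence.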

[10] = p53 small molecule agonists, cell-based qHTS assay (AID 1963582; active means well fitted activation curve with a large enough effect in the signal ratio in the repeat runs, not every such curve was filed as active; the % refers to the signal ratio)
Outline: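 Reporter line: p53RE-bla. Pre-incubation 5 h, 37 C, 5% CO2; compound (DMSO, pin tool) 16 h, 37 C; B/G FRET substrate 2 h RT; fluorescence intensity read.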

[11] = target: 5-hydroxytryptamine receptor 2A (Homo sapiens) (UniProt P28223); assay: 5-hydroxytryptamine receptor 2A (HTR2A) small molecule antagonists, cell-based qHTS assay (AID 1963586); further: nearly all actives have a fitted effect of over 45% in size; further: potency means the concentration at half of the fitted maximal effect
Chain of 5-hydroxytryptamine receptor 2A (Homo sapiens) (P28223 whole entry, looked up): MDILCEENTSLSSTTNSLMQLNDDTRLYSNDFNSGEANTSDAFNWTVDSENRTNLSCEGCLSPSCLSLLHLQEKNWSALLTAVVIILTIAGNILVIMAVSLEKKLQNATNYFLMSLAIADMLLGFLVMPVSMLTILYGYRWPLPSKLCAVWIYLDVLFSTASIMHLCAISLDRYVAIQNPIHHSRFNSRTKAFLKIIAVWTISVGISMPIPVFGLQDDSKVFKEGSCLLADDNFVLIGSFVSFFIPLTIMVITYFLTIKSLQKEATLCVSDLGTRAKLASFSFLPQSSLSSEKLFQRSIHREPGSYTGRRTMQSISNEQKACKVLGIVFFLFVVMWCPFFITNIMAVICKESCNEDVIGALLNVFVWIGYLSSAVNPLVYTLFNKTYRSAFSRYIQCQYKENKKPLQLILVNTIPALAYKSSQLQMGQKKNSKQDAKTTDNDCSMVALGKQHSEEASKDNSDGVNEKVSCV
Outline: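 Antagonist-mode intracellular calcium assay: DOI (4 nM) added after 5 min compound pre-incubation at room temperature to dye-loaded HTR2A-CHO cells. Fluorescence followed for 3 min, sampled every second.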

[12] = target: 5-hydroxytryptamine receptor 2A (Homo sapiens) (UniProt P28223); assay: 5-hydroxytryptamine receptor 2A (HTR2A) small molecule agonists, cell-based qHTS assay (AID 1963587); further: nearly all actives have a fitted effect of over 30% in size
Outline: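 Kinetic calcium-flux fluorescence (2 min, 1 sec intervals) after compound addition in agonist mode. HTR2A-CHO cells were cultured 18 h, then dye-loaded 1 h at 37 C.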

[13] = target: Muscarinic acetylcholine receptor M1 (Homo sapiens) (UniProt P11229); assay: Cholinergic receptor muscarinic 1 (CHRM1) small molecule antagonists, cell-based qHTS assay (AID 1963588); further: nearly all actives have a fitted effect of over 40% in size; further: potency means the concentration at half of the fitted maximal effect
Chain of Muscarinic acetylcholine receptor M1 (Homo sapiens) (P11229 whole entry, looked up): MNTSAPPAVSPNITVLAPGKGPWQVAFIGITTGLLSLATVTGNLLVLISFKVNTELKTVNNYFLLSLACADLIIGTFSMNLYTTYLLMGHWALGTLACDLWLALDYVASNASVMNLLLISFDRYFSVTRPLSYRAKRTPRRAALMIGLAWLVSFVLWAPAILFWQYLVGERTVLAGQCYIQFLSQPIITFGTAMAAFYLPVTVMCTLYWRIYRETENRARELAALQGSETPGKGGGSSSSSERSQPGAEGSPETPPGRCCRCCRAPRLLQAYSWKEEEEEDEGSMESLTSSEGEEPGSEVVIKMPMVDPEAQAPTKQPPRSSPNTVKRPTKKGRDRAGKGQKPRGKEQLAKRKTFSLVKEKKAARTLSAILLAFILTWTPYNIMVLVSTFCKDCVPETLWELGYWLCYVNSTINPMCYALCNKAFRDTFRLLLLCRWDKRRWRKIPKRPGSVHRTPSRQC
Outline: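 CHRM1-CHO calcium-flux assay, antagonist mode. Cells were seeded 18 h, dye-loaded 1 h at 37 C and given compound for 5 min at RT, then acetylcholine was added at 50nM. FDSS fluorescence was read 3 min; 15 concentrations, three runs.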

[14] = target: Muscarinic acetylcholine receptor M1 (Homo sapiens) (UniProt P11229); assay: Cholinergic receptor muscarinic 1 (CHRM1) small molecule agonists, cell-based qHTS assay (AID 1963589); further: nearly all actives have a fitted effect of over 35% in size
Outline: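 Human M1 in stable CHO line; 18 h plating, 1 h dye load 37 C; cpd added (agonist mode); Ca2+ fluorescence kinetic read, 1 s intervals; 15 conc, 3 runs.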

[15] = cAMP Responsive Elements (CRE) small molecule agonists, cell-based qHTS assay (AID 1963590)
Outline: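 HEK 293T CRE-bla, 2,000 cells/well, 18 h preincubation 37 C/5% CO2; cpds (DMSO) pinned, 3 h; LiveBLAzer B/G FRET substrate, 2 h RT.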

[16] = cAMP Responsive Elements (CRE) small molecule antagonists, cell-based qHTS assay (AID 1963591; active means well fitted inhibition curve with a large enough effect in the signal ratio in the repeat runs, not every such curve was filed as active; the % refers to the signal ratio)
Outline: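 Beta-lactamase reporter read by FRET substrate (LiveBLAzer B/G) after 2 h at room temperature. CRE-bla HEK293T cells had received compound plus 0.25 uM (final) NKH477 for 3 h at 37 °C.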

[17] = target: Beta-2 adrenergic receptor (Homo sapiens) (UniProt P07550); assay: Adrenergic beta2 receptor (ADRB2) small molecule antagonists, cell-based qHTS assay (AID 1963592); further: series mostly up to about 92 µM; nearly all actives have a fitted effect of over 50% in size
Chain of Beta-2 adrenergic receptor (Homo sapiens) (P07550 whole entry, looked up): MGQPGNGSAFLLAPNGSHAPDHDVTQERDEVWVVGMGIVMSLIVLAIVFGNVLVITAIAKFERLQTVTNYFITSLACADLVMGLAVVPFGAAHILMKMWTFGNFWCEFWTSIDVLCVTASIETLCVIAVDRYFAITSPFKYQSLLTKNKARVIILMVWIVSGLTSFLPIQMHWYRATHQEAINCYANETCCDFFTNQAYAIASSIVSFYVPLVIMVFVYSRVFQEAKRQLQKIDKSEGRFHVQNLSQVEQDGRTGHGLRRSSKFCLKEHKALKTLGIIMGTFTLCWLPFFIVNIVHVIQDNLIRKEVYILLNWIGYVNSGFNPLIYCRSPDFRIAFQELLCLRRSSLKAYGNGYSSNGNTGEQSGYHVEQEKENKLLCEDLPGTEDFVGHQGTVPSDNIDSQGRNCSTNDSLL
Outline: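 Cells (CHO, stable ADRB2 overexpression) incubated 18-20hr at 37C; compounds added from DMSO; agonist mix (1nM isoproterenol, 100uM IBMX, 25uM Ro-20-1724) added; 0.5hr RT; d2-cAMP and anti-cAMP-cryptate added; 1hr RT; 665/615 nm read.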

[18] = target: D(2) dopamine receptor (Homo sapiens) (UniProt P14416); assay: Dopamine D2 receptor (DRD2) small molecule agonists, cell-based qHTS assay (AID 1963594); further: nearly all actives have a fitted effect of over 35% in size
Chain of D(2) dopamine receptor (Homo sapiens) (P14416 whole entry, looked up): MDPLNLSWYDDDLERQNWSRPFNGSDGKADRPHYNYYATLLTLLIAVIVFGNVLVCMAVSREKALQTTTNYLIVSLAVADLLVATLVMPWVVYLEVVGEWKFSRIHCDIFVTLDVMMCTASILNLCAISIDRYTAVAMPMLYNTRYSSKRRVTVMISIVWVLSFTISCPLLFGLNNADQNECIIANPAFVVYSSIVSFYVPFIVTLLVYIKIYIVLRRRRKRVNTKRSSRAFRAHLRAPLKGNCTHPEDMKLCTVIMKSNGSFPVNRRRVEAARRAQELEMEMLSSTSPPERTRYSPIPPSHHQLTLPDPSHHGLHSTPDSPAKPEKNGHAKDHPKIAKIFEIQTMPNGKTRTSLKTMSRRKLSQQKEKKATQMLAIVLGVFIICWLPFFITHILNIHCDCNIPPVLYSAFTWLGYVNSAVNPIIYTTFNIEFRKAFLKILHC
Outline: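 cAMP accumulation in DRD2-HEK293 cells measured by HTRF after 1 h detection; compounds added 10 min before NKH477 (200nM […]) forskolin-analogue stimulation, 30 min at room temperature, with Ro20-1724 present at 0.1 mM final.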

[19] = target: D(2) dopamine receptor (Homo sapiens) (UniProt P14416); assay: Dopamine D2 receptor (DRD2) small molecule antagonists, cell-based qHTS assay (AID 1963595; active means well fitted inhibition curve with a large enough effect in the signal ratio in the repeat runs, with a control signal flat; the % refers to the signal ratio; further: potency means the concentration at half of the fitted maximal effect)
Outline: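 HEK293 cells stably expressing DRD2 were preincubated with 0.1 mM Ro20-1724, then with compound for 10 min at room temperature. Cells were stimulated with 200 nM NKH477 plus 12 nM quinpirole for 30 min, and cAMP was read by HTRF.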

[20] = target: Beta-2 adrenergic receptor (Homo sapiens) (UniProt P07550); assay: Adrenergic beta2 receptor (ADRB2) small molecule agonists, cell-based qHTS assay (AID 1963593); further: potency means the concentration at half of the fitted maximal effect;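 on activation: CHO cells stably overexpressing human ADRB2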
Outline: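 CHO cells stably over-expressing ADRB2 were plated overnight at 37C, then dosed with compounds plus a stimulation mix containing 100uM IBMX and 25uM Ro-20-1724 for 0.5hr at room temperature. cAMP was measured by HTRF competition, 1hr.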

SMILES	Potency [1]	Potency [2]	Potency [3]	Potency [4]	Potency [5]	Potency [6]	Potency [7]	Potency [8]	Potency [9]	Potency [10]	Potency [11]	Potency [12]	Potency [13]	Potency [14]	Potency [15]	Potency [16]	Potency [17]	Potency [18]	Potency [19]	Potency [20]
COCC(C)OC(C)=O (configuration not stated)	inactive	inactive	inactive	inactive	inactive	inactive	inactive	inactive	inactive	inactive	inactive	inactive	inactive	inactive	inactive	inactive	inactive	inactive	inactive	
FC(F)(F)c1cccc(Cl)c1	inactive	inactive	inactive	inactive	inactive	inactive	inactive	inactive	inactive	inactive	inactive	inactive	inactive	inactive	inactive	inactive		inactive	inactive	
C=CC(C)(O)CC/C=C(\C)CC (configuration not stated)	inactive	inactive	inactive	inactive	inactive	inactive	inactive	inactive	inactive	inactive	inactive	inactive	inactive	inactive	inactive			inactive	inactive	inactive
COc1cc(N)c(Cl)cc1C(=O)NC1CCN(Cc2ccccc2)CC1	inactive	inactive	inactive	inactive	inactive	inactive	inactive	inactive	inactive	inactive	1.83 µM (active)	inactive		inactive	inactive	inactive	inactive	inactive	29.8 nM (active)	
Cc1cc(CCC(=O)OCCOCCOCCOC(=O)CCc2cc(C)c(O)c(C(C)(C)C)c2)cc(C(C)(C)C)c1O	inactive	inactive	inactive	inactive	inactive	inactive	inactive	inactive	inactive		inactive	inactive	inactive	inactive	inactive	inactive	inactive	inactive		
O=C(O)CCCCCCCCCCC(=O)O	inactive	inactive	inactive	inactive			inactive	inactive	inactive		inactive		inactive	inactive				inactive	inactive	inactive
COC(=O)C1=C(C)NC(C)=C(C(=O)OCCN(C)Cc2ccccc2)C1c1cccc([N+](=O)[O-])c1 (configuration not stated)	30.5 µM (active)	inactive	inactive	inactive					inactive		inactive		1.32 µM (active) and inactive	inactive		inactive	inactive	inactive	inactive	
CCCC1O[C@@H]2C[C@H]3[C@@H]4CCC5=CC(=O)C=C[C@]5(C)[C@H]4[C@@H](O)C[C@]3(C)[C@]2(C(=O)CO)O1 (some centres not stated)	inactive	inactive	inactive	inactive		inactive	inactive	inactive	inactive								inactive	inactive	inactive	inactive
CC1COc2ccccc2N1C(=O)C(Cl)Cl (configuration not stated)	inactive	21.6 µM (active)	inactive	inactive			inactive	inactive				inactive	inactive	inactive		inactive	inactive	inactive	inactive	inactive
O=Cc1ccccc1C=O	61.1 µM (active) and inactive	24.3 µM (active) and inactive	inactive	inactive			inactive	inactive	inactive		inactive	inactive	42.1 µM (active) and inactive	inactive		inactive	inactive	inactive	inactive	43.3 µM (active)
[Cl][Nd]([Cl])[Cl]	inactive	inactive	inactive	inactive		inactive	inactive	inactive	inactive	inactive	inactive		inactive	inactive	inactive	inactive	inactive	inactive	inactive	inactive
CC(C)=CCC/C(C)=C/C(=O)O	inactive	inactive	inactive	inactive		inactive	inactive	inactive	inactive	inactive		inactive	inactive	inactive	inactive	inactive		inactive	inactive	inactive
OCC(CO)(CBr)CBr	inactive	inactive	inactive	inactive			inactive	inactive	inactive		inactive	inactive	inactive	inactive	inactive	inactive	inactive	inactive	inactive	
Fc1c(F)c(F)c(Br)c(F)c1F	inactive	inactive	inactive	inactive	inactive	inactive		inactive	inactive	inactive	inactive	inactive	inactive	inactive		inactive	inactive	inactive		
c1ccc2cnccc2c1	inactive	inactive	inactive	inactive	inactive	inactive	inactive		inactive	inactive	inactive	inactive	inactive	inactive	inactive	inactive	inactive	inactive	inactive	
